From PubChem BioAssay (Tox21)
Values joined by “and” are separate entries in the source; they are usually repeats but may differ in a detail not shown here. Equal entries are not always repeated. Results filed as inconclusive are left out. A call without a number means that no potency is given here. The source holds several records for some structures; these can differ, active in one and inactive in another. Active and inactive are the calls of the source. Unless noted, calls come from the whole dose curve; as a rule, active = well fitted curve in the direction sought with a large enough effect in the repeat runs; inconclusive = weak or mixed curves; inactive = no such curve, though single readings can be large; an effect the other way counts as inactive or inconclusive.

Tests used:
[1] = qHTS assay to identify aromatase inhibitors - cell viability counter screen (AID 743084);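 note: cells stimulated with testosterone during compound exposure; nearly all actives have a fitted effect of over 55% in size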; note: potency is the fitted concentration of half-maximal effect
[2] = target: Aryl hydrocarbon receptor (Homo sapiens) (UniProt P35869); assay: qHTS assay to identify small molecule that activate the aryl hydrocarbon receptor (AhR) signaling pathway (AID 743085); note: nearly all actives have a fitted effect of over 15% in size; note: potency is the fitted concentration of half-maximal effect;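 for activation: HG2L7.5c1 human HepG2 liver cells with stably integrated DRE-driven firefly reporter; series mostly up to about 70 µM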
Method in brief: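 Compounds were tested in HepG2 hepatocellular carcinoma cells harbouring a stably integrated luciferase gene under control of 20 DREs. Increased reporter signal after 24 h treatment at 37C was taken as AhR activation.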

[3] = qHTS assay to identify small molecule that activate the aryl hydrocarbon receptor (AhR) signaling pathway - cell viability counter screen (AID 743086); note: nearly all actives have a fitted effect of over 45% in size; note: potency is the fitted concentration of half-maximal effect
Method in brief: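 HepG2-AhR-luc (HG2L7.5c1) cells, 4000/well, were preincubated 5 h at 37C, exposed to compound in qHTS format for 24 hr at 37C, then given CellTiter-Fluor for 30 min; viability was read as fluorescence in the reporter wells.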

[4] = target: Peroxisome proliferator-activated receptor gamma (Homo sapiens) (UniProt P37231); assay: qHTS assay to identify small molecule agonists of the peroxisome proliferator-activated receptor gamma (PPARg) signaling pathway (AID 743094; active = well fitted activation curve with a large enough effect in the signal ratio in the repeat runs, not every such curve was filed as active; the % refers to the signal ratio)
Method in brief: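 Following 5 h plating at 37C, PPARg-bla HEK293H cells receive compound or DMSO for 17 h; fluorescence intensity is recorded after LiveBLAzer B/G loading for 1 h at room temperature.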

[5] = target: Peroxisome proliferator-activated receptor gamma (Homo sapiens) (UniProt P37231); assay: qHTS assay to identify small molecule antagonists of the peroxisome proliferator-activated receptor gamma (PPARg) signaling pathway (AID 743191; calls by dose curve; note: nearly all actives have a fitted effect of over 30% in size; note: potency is the fitted concentration of half-maximal effect)
Method in brief: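 GeneBLAzer PPARg UAS-bla HEK293H cells carrying a UAS-driven beta-lactamase reporter were plated at 3000 cells/well, preincubated 5 h at 37C, then given compound for 17 h at 37C; LiveBLAzer B/G FRET substrate was read after 1 h at room temperature.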

[6] = qHTS assay to identify small molecule antagonists of the peroxisome proliferator-activated receptor gamma (PPARg) signaling pathway - cell viability counter screen (AID 743194); conditions: Potency: co-treated with 50 nM rosiglitazone unless noted; note: nearly all actives have a fitted effect of over 55% in size; note: potency is the fitted concentration of half-maximal effect
Method in brief: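 PPARg-UAS-bla HEK293H cells were plated, rested 5 h at 37 C, then treated with compounds plus rosiglitazone (50 nM final) for 17 h at 37 C; viability was then read by CellTiter-Glo luminescence after 30 min at room temperature.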

[7] = qHTS assay for small molecule agonists of the antioxidant response element (ARE) signaling pathway (AID 743202; active = well fitted activation curve with a large enough effect in the signal ratio in the repeat runs, not every such curve was filed as active; the % refers to the signal ratio; note: potency is the fitted concentration of half-maximal effect)
Method in brief: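 Read-out: LiveBLAzer B/G FRET substrate fluorescence after 2 h at room temperature, following 16 h compound treatment at 37 C of HepG2 cells carrying an ARE-driven beta-lactamase reporter.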

[8] = qHTS assay for small molecule agonists of the antioxidant response element (ARE) signaling pathway - cell viability counter screen (AID 743203; calls by dose curve; note: nearly all actives have a fitted effect of over 55% in size; note: potency is the fitted concentration of half-maximal effect)
Method in brief: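 Compounds in DMSO were pinned onto ARE-bla HepG2 cells plated 5 hrs earlier at 2,000 cells/well. Sixteen hours later at 37C/5% CO2, CellTiter-Glo was added and luminescence measured after 30 min at room temperature.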

[9] = qHTS assay for small molecule activators of the heat shock response signaling pathway - cell viability counter screen (AID 743209); note: nearly all actives have a fitted effect of over 50% in size; note: potency is the fitted concentration of half-maximal effect
Method in brief: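 Counter screen for cytotoxicity in HeLa HSE-bla reporter cells. Treatment was 5 h at 37 C; viability was detected by luminescent ATP assay (CellTiter-Glo) in the same wells as the beta-lactamase read.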

[10] = qHTS assay for small molecule activators of the heat shock response signaling pathway (AID 743210; active = well fitted activation curve with a large enough effect in the signal ratio in the repeat runs, with a control signal flat, not every such curve was filed as active; the % refers to the signal ratio; note: series mostly up to about 63 µM)
Method in brief: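 HSE-bla HeLa cells (beta-lactamase reporter under heat shock response elements) were exposed to compounds for 5 h at 37 C, then loaded with LiveBLAzer B/G FRET substrate for 2.5 h at room temperature before fluorescence reading.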

Chain of Peroxisome proliferator-activated receptor gamma (Homo sapiens) (P37231 whole entry, looked up): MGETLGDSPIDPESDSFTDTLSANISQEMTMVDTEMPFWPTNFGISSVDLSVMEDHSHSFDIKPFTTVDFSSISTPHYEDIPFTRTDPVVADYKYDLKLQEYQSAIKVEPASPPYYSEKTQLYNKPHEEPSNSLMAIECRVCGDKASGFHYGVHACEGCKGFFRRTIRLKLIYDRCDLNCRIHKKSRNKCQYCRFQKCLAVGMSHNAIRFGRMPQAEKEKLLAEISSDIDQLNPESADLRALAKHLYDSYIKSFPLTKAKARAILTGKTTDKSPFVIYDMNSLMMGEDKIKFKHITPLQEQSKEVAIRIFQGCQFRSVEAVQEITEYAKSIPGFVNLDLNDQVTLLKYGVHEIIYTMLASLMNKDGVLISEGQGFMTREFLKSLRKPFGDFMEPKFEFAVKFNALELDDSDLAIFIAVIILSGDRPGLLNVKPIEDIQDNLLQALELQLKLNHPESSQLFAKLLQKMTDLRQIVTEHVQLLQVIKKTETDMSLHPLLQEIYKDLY
Chain of Aryl hydrocarbon receptor (Homo sapiens) (P35869 whole entry, looked up): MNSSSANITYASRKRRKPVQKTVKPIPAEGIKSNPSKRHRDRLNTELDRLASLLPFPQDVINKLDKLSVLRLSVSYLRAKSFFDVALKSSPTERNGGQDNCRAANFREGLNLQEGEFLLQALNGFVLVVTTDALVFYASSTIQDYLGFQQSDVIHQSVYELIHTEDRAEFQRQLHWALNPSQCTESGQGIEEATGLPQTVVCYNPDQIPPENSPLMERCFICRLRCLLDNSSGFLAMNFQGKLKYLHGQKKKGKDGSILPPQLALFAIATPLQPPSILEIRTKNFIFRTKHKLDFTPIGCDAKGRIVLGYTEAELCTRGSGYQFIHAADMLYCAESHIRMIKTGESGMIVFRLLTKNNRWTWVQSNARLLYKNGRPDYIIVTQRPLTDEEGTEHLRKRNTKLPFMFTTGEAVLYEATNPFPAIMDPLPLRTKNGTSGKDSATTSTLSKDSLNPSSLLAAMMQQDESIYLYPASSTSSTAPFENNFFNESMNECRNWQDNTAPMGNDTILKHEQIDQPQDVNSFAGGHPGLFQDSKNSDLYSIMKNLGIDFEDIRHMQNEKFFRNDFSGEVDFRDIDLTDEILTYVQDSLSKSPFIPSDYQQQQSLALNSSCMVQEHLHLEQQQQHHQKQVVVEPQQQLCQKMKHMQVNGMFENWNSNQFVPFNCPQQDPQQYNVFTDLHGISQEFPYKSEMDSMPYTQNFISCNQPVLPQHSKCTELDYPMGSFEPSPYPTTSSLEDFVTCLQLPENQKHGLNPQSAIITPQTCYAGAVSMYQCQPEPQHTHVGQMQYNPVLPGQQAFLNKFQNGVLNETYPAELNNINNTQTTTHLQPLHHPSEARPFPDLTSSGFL

| SMILES | Potency [1] | Potency [2] | Potency [3] | Potency [4] | Potency [5] | Potency [6] | Potency [7] | Potency [8] | Potency [9] | Potency [10] |
| --- | --- | --- | --- | --- | --- | --- | --- | --- | --- | --- |
| CC(C)COC(=O)c1ccccc1C(=O)OCC(C)C | inactive | inactive | inactive | inactive | inactive | inactive | inactive | inactive | inactive | inactive |
| C[N+](C)(C)CC(=O)[O-] | inactive | inactive | inactive | inactive |  | inactive | inactive | inactive | inactive |  |
| COP(=S)(OC)Oc1ccc(Sc2ccc(OP(=S)(OC)OC)cc2)cc1 | inactive | inactive | inactive | inactive |  | inactive | inactive | 43.3 µM (active) and inactive | inactive |  |
| [CH3][Sn]([Cl])([Cl])[Cl] | inactive | inactive | inactive | inactive | inactive | inactive | inactive | inactive | inactive | inactive |
| CC[n+]1c(-c2ccccc2)c2cc(N)ccc2c2ccc(N)cc21 | inactive and 30.5 µM (active) | 26.6 µM (active) and 29.8 µM (active) and 12.1 µM (active) | inactive and 12.1 µM (active) | inactive | 48.8 µM (active) and 26.6 µM (active) |  |  | inactive | inactive |  |
| Clc1cccc(Cl)c1 | inactive | inactive | inactive | inactive | inactive | inactive | inactive | inactive | inactive | inactive |
| CCOP(=S)(OCC)SCn1c(=O)oc2cc(Cl)ccc21 | inactive | 32.9 µM (active) and 61.1 µM (active) | inactive | inactive | inactive |  | 9.69 µM (active) | inactive | inactive | inactive |
| CCCCOCCOC(C)=O | inactive | inactive | inactive | inactive |  | inactive | inactive | inactive | inactive | inactive |
| Cc1cc(Cl)ccc1N=CN(C)C | inactive | inactive | inactive | inactive |  | inactive | inactive | inactive | inactive |  |
| COc1ccc(O)c(C(C)(C)C)c1 | inactive | inactive | inactive | inactive | inactive | inactive |  | inactive | inactive | inactive |
| S=c1[nH]c2ccccc2[nH]1 | inactive | 68.6 µM (active) | inactive | inactive | inactive | inactive |  | inactive | inactive | inactive |
| CCOC(=O)c1ccccc1N | inactive | inactive | inactive | inactive |  | inactive | inactive | inactive | inactive | inactive |
| COP(=S)(OC)SCn1nnc2ccccc2c1=O | inactive | inactive | inactive | inactive | 49 µM (active) | inactive | inactive | inactive | inactive | inactive |
| Cn1c(-c2ccccc2)cc(-c2ccccc2)[n+]1C | inactive | inactive | inactive | inactive | inactive | inactive |  | inactive | inactive |  |
| CC1(C)C(C(=O)OC(C#N)c2cccc(Oc3ccccc3)c2)C1(C)C (configuration not stated) | inactive | inactive | inactive | inactive | inactive | inactive | inactive | inactive | inactive | inactive |
| COP(=S)(OC)Oc1ccc(S(=O)(=O)N(C)C)cc1 | inactive | inactive | inactive | inactive | inactive | inactive |  | inactive | inactive | inactive |
| COc1ccc(C=O)cc1OC | inactive | inactive | inactive | inactive | inactive | inactive | inactive | inactive | inactive | inactive |
| C[C@]12CC[C@H]3[C@@H](CCC4=CC(=O)CC[C@@H]43)[C@@H]1CC[C@@H]2O | inactive | inactive | inactive | inactive |  | inactive | 34.1 µM (active) | inactive | inactive | inactive |
| CCC/C=N/O | inactive | inactive | inactive | inactive |  | inactive | inactive | inactive | inactive | inactive |
| CCCCCCCCCCCCCl | inactive | inactive | inactive | inactive | inactive | inactive | inactive | inactive | inactive | inactive |
| Cc1ccc([N+](=O)[O-])cc1 | inactive | inactive | inactive | inactive | inactive | inactive | inactive | inactive | inactive | inactive |
| Nc1ccc2ccccc2c1 | inactive | 20.9 µM (active) and 27.3 µM (active) | inactive | inactive | inactive | inactive | inactive | inactive | inactive | inactive |
| COC(=O)Nc1nc2ccccc2[nH]1 | inactive | 24.3 µM (active) | inactive | inactive | inactive |  | inactive | inactive | inactive | inactive |
| CCCCOC(=O)COC(=O)c1ccccc1C(=O)OCCCC | inactive | inactive | inactive | inactive | inactive | inactive | inactive | inactive | inactive | inactive |
| Cc1ccc(N=CN(C)C=Nc2ccc(C)cc2C)c(C)c1 | inactive | inactive and 48.8 µM (active) | inactive | inactive | inactive |  | inactive | inactive | inactive | inactive |
| CCCCCCCCCC(CC)c1ccc(S(=O)(=O)O)cc1 (configuration not stated) | inactive |  | inactive |  |  | inactive and 15.5 µM [setting not given] (active) | inactive |  | inactive and 39.9 µM (active) |  |
| CC(C)(c1ccccc1)c1ccc(O)cc1 | 48.2 µM (active) | inactive |  | inactive | inactive |  |  | 60.6 µM (active) | inactive | inactive |
| CCC[CH2][Sn]([Cl])([Cl])[CH2]CCC | 1.39 µM (active) and 686 nM (active) | inactive | 1.39 µM (active) and 486 nM (active) |  |  | 882 nM (active) and 43.6 nM (active) |  | 276 nM (active) and 34.4 nM (active) | 0.0549 µM (active) |  |
